Test results published in ChEMBL document CHEMBL1961873, “Compounds: GSK PKIS; Assays: Nanosyn kinase panel” (2012).
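Further: reported percent inhibition is a mean value.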

The compounds below were run against Aurora kinase B (Homo sapiens) (UniProt Q96GD4). Settings: at 1 µM.
Chain of Aurora kinase B (Homo sapiens) (Q96GD4 whole entry): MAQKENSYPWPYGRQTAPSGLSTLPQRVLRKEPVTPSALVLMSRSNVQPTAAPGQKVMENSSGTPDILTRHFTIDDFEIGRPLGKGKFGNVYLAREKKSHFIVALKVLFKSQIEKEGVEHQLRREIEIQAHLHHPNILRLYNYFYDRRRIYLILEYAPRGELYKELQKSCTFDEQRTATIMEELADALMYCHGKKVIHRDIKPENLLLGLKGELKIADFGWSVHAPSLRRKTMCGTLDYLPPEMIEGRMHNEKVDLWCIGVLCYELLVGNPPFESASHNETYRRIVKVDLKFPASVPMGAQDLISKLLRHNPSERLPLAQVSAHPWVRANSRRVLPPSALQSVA
For CNC(=O)c1cncc(/C=C/c2ccccc2C)c1, the inhibition was -0.01%.
CC(C)c1ccc(-c2cc(-c3c[nH]nc3-c3ccccn3)ccn2)cc1 showed an inhibition of 5.53%.
For Fc1cccc(COc2ccc(Nc3ncncc3C#Cc3ccccc3)cc2Cl)c1, the inhibition was 6%.
NS(=O)(=O)c1ccc(N/N=C2\C(=O)Nc3cccc(CCc4ccncc4)c32)cc1 gave an inhibition of 7.9%.
With CCn1c(-c2nonc2N)nc2cncc(C(=O)NCCNC)c21 the inhibition was 1.83%.
CS(=O)(=O)CCNCc1ccc(-c2ccc3ncnc(Nc4ccc(OCc5cccc(C(F)(F)F)c5)cc4)c3c2)o1 showed an inhibition of 4.87%.
Cc1cc(O)cc(C)c1/C=C/c1cncc(C(=O)OC(C)(C)C)c1 showed an inhibition of 6.42%.
With O=C(O[C@H]1CN[C@H](C#Cc2cc3ncnc(Nc4ccc(OCc5cccc(F)c5)c(Cl)c4)c3s2)C1)N1CCOCC1 the inhibition was 9.81%.
In the case of c1ccc(-c2n[nH]cc2-c2ccnc(-c3ccc(OCCn4ccnc4)cc3)c2)nc1, the inhibition is reported as 15.1%.
Work on c1cnn2ncc(-c3ccnc(NCCCN4CCOCC4)n3)c2c1 yielded an inhibition of 5.43%.
Compound O=C(O[C@H]1CN[C@H](C#Cc2cc3ncnc(Nc4ccc5c(ccn5Cc5cc(F)ccc5F)c4)c3s2)C1)N1CCOCC1 has an inhibition of 8.88%.
For O=C(O[C@H]1CN[C@H](C#Cc2cc3ncnc(Nc4ccc5c(cnn5Cc5ccccc5)c4)c3s2)C1)N1CCOCC1, the inhibition was 11.1%.
Compound COc1ccc(Nc2ncc(-c3ccccc3)o2)cc1OC has an inhibition of 51.1%.
CC1=C(C(=O)Nc2ccc3[nH]nc(C)c3c2)C(c2ccc(C(F)(F)F)cc2)CC(=O)N1 (stereo unspecified) showed an inhibition of 45.7%.
Cn1c(-c2nonc2N)nc2cnccc21 showed an inhibition of 4.18%.
Compound CCS(=O)(=O)c1ccc(OC)c(Nc2ncc(-c3cccc(F)c3)o2)c1 has an inhibition of 3.78%.
